Measurements taken from PubChem BioAssay (Tox21).
Inconclusive results are not listed. Active and inactive are the calls of the source. Unless noted, the call rests on the fitted dose curve.

Experiments:
[1] = Nuclear factor erythroid 2-related factor 2/antioxidant responsive element (Nrf2/ARE) small molecule agonists: qHTS cell viability counter screen in human keratinocytes (AID 1919968; active means well fitted curve in the direction sought with a large enough effect in the repeat runs; an effect the other way counts as inactive or inconclusive; further: nearly all actives have a fitted effect of over 55% in size; further: potency means the concentration at half of the fitted maximal effect)
In short: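 Fluorescence read-out from CellTiter-Fluor after 1 h at 37 C. Wells held HaCaT-derived ARE-luciferase reporter cells (1,500/well) treated 23 h with DMSO-dissolved compounds. Run in the same wells as the luciferase agonist read.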

[2] = Nuclear factor erythroid 2-related factor 2/antioxidant responsive element (Nrf2/ARE) small molecule agonists: luciferase reporter gene qHTS assay in human keratinocytes (AID 1919969); further: nearly all actives have a fitted effect of over 35% in size; further: potency means the concentration at half of the fitted maximal effect
[3] = target: KiSS-1 receptor (Homo sapiens) (UniProt Q969F8); experiment: Human kisspeptin (KISS1R) small molecule agonists, calcium flux assay in KISS1R-HEK293 cells (AID 1920064; active means well fitted curve in the direction sought with a large enough effect in the repeat runs; an effect the other way counts as inactive or inconclusive)
In short: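 Calcium flux read-out: kinetic fluorescence at Ex/Em=480/540, 1 s intervals over 3 min, after pin-tool compound addition to dye-loaded KISS1R-HEK293 cells. Fifteen concentrations, triplicates.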

[4] = G protein-coupled receptor (GPCR) small molecule agonists, calcium flux assay: HEK293 wild type cell line counter screen (AID 1920065)
In short: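 Agonist mode; 18 h seeding at 37 C, 1 h dye load at 37 C; compounds pinned from DMSO, ATP as positive control; kinetic fluorescence 480/540 nm, 3 min, 1 s reads; 15 concentrations, triplicate.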

[5] = p53 small molecule agonists, cell-based qHTS assay with rat liver microsomes (AID 1963578)
In short: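 Compound in DMSO added to p53RE-bla cells 5 h post-plating; rat microsomes/NADPH 0.5 mg/mL final; 16 h, 37 C; LiveBLAzer 2 h RT.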

[6] = p53 small molecule agonists, cell-based qHTS assay with rat liver microsomes: qHTS cell viability counter screen (AID 1963580); further: nearly all actives have a fitted effect of over 45% in size
In short: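 Luminescent ATP readout (CellTiter-Glo, 30 min at room temperature) reports viability of p53RE-bla HCT-116 cells after 16 h at 37 C with test compounds under metabolic activation by rat liver microsomes and NADPH at 0.5 mg/mL final each.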

[7] = p53 small molecule agonists, cell-based qHTS assay: qHTS cell viability counter screen (AID 1963581); further: nearly all actives have a fitted effect of over 45% in size; further: potency means the concentration at half of the fitted maximal effect
In short: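 Cytotoxicity read-out: ATP-based luminescence (CellTiter-Glo, 30 min RT) measured in the same wells as the p53 reporter assay, HCT-116 p53RE-bla cells, 16 h compound exposure at 37 C.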

[8] = p53 small molecule agonists, cell-based qHTS assay (AID 1963582; active means well fitted activation curve with a large enough effect in the signal ratio in the repeat runs, not every such curve was filed as active; the % refers to the signal ratio)
In short: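 Fluorescence intensity read-out of a beta-lactamase reporter under a p53 response element. Cells were exposed to DMSO-dissolved compounds for 16 h at 37 C, then developed with FRET substrate for 2 h at RT.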

[9] = cAMP Responsive Elements (CRE) small molecule agonists, cell-based qHTS assay (AID 1963590)
In short: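 Beta-lactamase reporter readout: LiveBLAzer B/G FRET substrate, 2 h at room temperature, added after 3 h compound treatment of CRE-bla HEK 293T cells at 37 C/5% CO2.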

[10] = cAMP Responsive Elements (CRE) small molecule antagonists, cell-based qHTS assay (AID 1963591; active means well fitted inhibition curve with a large enough effect in the signal ratio in the repeat runs, not every such curve was filed as active; the % refers to the signal ratio)
In short: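 HEK293T CRE-bla; 18 h preincubation; compound pin-transfer; NKH477 0.25 uM final, 3 h, 37 C; LiveBLAzer FRET substrate 2 h RT.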

[11] = target: Beta-2 adrenergic receptor (Homo sapiens) (UniProt P07550); experiment: Adrenergic beta2 receptor (ADRB2) small molecule antagonists, cell-based qHTS assay (AID 1963592); further: series mostly up to about 92 µM; nearly all actives have a fitted effect of over 50% in size
In short: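 Assay format: CHO-ADRB2 cells, 18-20hr seeding at 37C/5% CO2, then compound plus 1nM isoproterenol agonist mix for 0.5hr RT. Homogeneous time-resolved fluorescence cAMP detection after 1hr, expressed as 665/615 nm ratio.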

[12] = target: D(2) dopamine receptor (Homo sapiens) (UniProt P14416); experiment: Dopamine D2 receptor (DRD2) small molecule agonists, cell-based qHTS assay (AID 1963594); further: nearly all actives have a fitted effect of over 35% in size
In short: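 HEK293 cells stably expressing DRD2 were cultured 24 h at 37 C, then given Ro20-1724 (0.1 mM final) and compounds for 10 min at room temperature. NKH477 (200nM) was then added for 30 min. cAMP was read by HTRF.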

[13] = target: D(2) dopamine receptor (Homo sapiens) (UniProt P14416); experiment: Dopamine D2 receptor (DRD2) small molecule antagonists, cell-based qHTS assay (AID 1963595; active means well fitted inhibition curve with a large enough effect in the signal ratio in the repeat runs, with a control signal flat; the % refers to the signal ratio; further: potency means the concentration at half of the fitted maximal effect)
In short: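 DRD2-HEK293; 0.1 mM Ro20-1724; cpd 10 min RT; NKH477 200 nM + quinpirole 12 nM, 30 min RT; HTRF cAMP (cAMP-d2/anti-cAMP cryptate), 665/620 nm ratio after 1 h.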

[14] = p53 small molecule agonists, cell-based qHTS assay with human liver microsomes (AID 1963577);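 further: p53 response element beta-lactamase reporter cells with liver microsomes plus NADPH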
In short: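 Reporter activation was measured by LiveBLAzer fluorescence intensity in p53RE-bla cells, which had been exposed to compounds for 16 h at 37 C alongside 0.5 mg/mL human liver microsomes and 0.5 mg/mL NADPH (final concentrations).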

[15] = p53 small molecule agonists, cell-based qHTS assay with human liver microsomes: qHTS cell viability counter screen (AID 1963579); further: nearly all actives have a fitted effect of over 45% in size; further: potency means the concentration at half of the fitted maximal effect
In short: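 HLM-supplemented (0.5 mg/mL final) and NADPH-supplemented (0.5 mg/mL final) p53RE-bla cultures, 4,000 cells per well, were dosed with compounds in DMSO for 16 h at 37 C; luminescent ATP detection (CellTiter-Glo, 30 min, room temperature) quantified surviving cells.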

[16] = target: 5-hydroxytryptamine receptor 2A (Homo sapiens) (UniProt P28223); experiment: 5-hydroxytryptamine receptor 2A (HTR2A) small molecule antagonists, cell-based qHTS assay (AID 1963586); further: nearly all actives have a fitted effect of over 45% in size
In short: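 CHO cells stably expressing human HTR2A were plated for 18 h at 37 C, then loaded with calcium dye for 1 h. Compounds were preincubated 5 min at room temperature before DOI (4 nM solution) was added. Kinetic fluorescence was read for 3 min.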

[17] = target: 5-hydroxytryptamine receptor 2A (Homo sapiens) (UniProt P28223); experiment: 5-hydroxytryptamine receptor 2A (HTR2A) small molecule agonists, cell-based qHTS assay (AID 1963587); further: nearly all actives have a fitted effect of over 30% in size
In short: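 HTR2A-CHO cells, plated 18 h at 37 C/5% CO2, dye-loaded 1 h at 37 C; compounds in DMSO added by pin tool (agonist mode). Intracellular calcium flux read as kinetic fluorescence on FDSS over 2 min at 1 s intervals.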

[18] = target: Muscarinic acetylcholine receptor M1 (Homo sapiens) (UniProt P11229); experiment: Cholinergic receptor muscarinic 1 (CHRM1) small molecule antagonists, cell-based qHTS assay (AID 1963588); further: nearly all actives have a fitted effect of over 40% in size; further: potency means the concentration at half of the fitted maximal effect
In short: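 Compounds were tested at 15 concentrations in three independent runs. Dye-loaded CHRM1-CHO cells were exposed 5 min at room temperature before stimulation by acetylcholine added at 50nM. Intracellular calcium was read kinetically on FDSS for 3 min.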

[19] = target: Muscarinic acetylcholine receptor M1 (Homo sapiens) (UniProt P11229); experiment: Cholinergic receptor muscarinic 1 (CHRM1) small molecule agonists, cell-based qHTS assay (AID 1963589); further: nearly all actives have a fitted effect of over 35% in size
In short: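 Calcium flux read-out: kinetic fluorescence at 1 sec intervals after pin-tool compound addition to dye-loaded CHRM1-CHO cells (human M1). Agonist mode; 15 concentrations tested in triplicate independent runs.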

[20] = target: Beta-2 adrenergic receptor (Homo sapiens) (UniProt P07550); experiment: Adrenergic beta2 receptor (ADRB2) small molecule agonists, cell-based qHTS assay (AID 1963593);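 further: CHO cells stably overexpressing human ADRB2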
In short: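 CHO cells stably over-expressing ADRB2 were plated overnight at 37C, then dosed with compounds plus a stimulation mix containing 100uM IBMX and 25uM Ro-20-1724 for 0.5hr at room temperature. cAMP was measured by HTRF competition, 1hr.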
On the % scale 0 is the no-effect control and ±100 the full control effect.

Chain of KiSS-1 receptor (Homo sapiens) (Q969F8 whole entry, looked up): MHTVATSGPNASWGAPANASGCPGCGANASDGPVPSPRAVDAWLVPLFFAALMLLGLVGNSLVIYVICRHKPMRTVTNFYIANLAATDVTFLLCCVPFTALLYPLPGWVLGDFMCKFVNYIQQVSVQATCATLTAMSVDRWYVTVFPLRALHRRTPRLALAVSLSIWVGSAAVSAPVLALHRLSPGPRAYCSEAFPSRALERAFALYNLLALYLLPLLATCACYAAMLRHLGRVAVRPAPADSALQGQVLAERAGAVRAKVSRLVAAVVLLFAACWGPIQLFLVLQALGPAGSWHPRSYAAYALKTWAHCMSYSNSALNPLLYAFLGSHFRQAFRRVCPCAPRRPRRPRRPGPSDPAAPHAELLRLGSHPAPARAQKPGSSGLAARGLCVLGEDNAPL
Chain of Muscarinic acetylcholine receptor M1 (Homo sapiens) (P11229 whole entry, looked up): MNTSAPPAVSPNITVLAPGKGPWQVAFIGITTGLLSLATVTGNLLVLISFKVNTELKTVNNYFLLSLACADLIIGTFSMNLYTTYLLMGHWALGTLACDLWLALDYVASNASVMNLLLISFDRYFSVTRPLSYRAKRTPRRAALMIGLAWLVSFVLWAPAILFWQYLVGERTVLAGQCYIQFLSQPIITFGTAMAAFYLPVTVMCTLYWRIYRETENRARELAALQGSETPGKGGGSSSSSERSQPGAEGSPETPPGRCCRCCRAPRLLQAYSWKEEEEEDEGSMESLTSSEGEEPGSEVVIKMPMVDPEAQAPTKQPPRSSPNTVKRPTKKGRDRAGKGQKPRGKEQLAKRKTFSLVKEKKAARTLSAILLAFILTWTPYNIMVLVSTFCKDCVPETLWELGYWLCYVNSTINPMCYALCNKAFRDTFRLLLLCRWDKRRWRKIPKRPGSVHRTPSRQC
Chain of Beta-2 adrenergic receptor (Homo sapiens) (P07550 whole entry, looked up): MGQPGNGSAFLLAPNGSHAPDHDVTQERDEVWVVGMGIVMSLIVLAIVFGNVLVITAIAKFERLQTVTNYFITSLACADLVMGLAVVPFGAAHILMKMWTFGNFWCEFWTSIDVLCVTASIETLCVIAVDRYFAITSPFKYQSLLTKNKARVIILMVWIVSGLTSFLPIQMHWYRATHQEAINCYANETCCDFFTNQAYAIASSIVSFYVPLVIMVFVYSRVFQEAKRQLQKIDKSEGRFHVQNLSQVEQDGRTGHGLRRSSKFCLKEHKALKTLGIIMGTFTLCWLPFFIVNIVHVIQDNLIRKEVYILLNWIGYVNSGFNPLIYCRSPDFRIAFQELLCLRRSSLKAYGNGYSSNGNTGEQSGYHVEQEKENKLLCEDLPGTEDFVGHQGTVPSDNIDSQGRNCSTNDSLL
Chain of D(2) dopamine receptor (Homo sapiens) (P14416 whole entry, looked up): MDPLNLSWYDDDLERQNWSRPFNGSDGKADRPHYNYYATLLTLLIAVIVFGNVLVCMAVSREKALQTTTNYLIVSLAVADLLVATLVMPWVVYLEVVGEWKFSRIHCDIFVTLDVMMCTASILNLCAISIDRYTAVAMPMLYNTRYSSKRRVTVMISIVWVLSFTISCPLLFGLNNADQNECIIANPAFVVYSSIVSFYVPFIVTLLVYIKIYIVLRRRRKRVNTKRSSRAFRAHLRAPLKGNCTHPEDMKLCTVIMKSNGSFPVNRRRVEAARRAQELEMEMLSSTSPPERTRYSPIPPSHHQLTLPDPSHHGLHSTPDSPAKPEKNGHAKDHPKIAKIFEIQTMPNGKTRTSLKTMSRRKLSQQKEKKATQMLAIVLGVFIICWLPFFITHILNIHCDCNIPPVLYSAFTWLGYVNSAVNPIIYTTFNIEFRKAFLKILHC
Chain of 5-hydroxytryptamine receptor 2A (Homo sapiens) (P28223 whole entry, looked up): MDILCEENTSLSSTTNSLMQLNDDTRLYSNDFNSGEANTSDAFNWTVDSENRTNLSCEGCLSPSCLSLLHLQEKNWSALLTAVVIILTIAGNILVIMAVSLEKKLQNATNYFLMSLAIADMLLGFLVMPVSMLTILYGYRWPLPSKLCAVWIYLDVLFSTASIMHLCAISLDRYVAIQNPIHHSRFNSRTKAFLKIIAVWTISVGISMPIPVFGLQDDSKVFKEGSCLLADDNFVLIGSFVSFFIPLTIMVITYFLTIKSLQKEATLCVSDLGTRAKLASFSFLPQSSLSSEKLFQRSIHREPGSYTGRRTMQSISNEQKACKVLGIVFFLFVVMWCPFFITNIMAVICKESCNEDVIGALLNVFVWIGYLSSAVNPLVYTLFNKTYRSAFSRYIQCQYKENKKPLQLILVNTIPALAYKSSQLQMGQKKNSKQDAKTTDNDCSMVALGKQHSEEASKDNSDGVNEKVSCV

NC(=O)CS(=O)C(c1ccccc1)c1ccccc1 (configuration not stated)
inactive: Potency [1] | Potency [2] | Potency [3] | Potency [4] | Potency [5] | Potency [6] | Potency [7] | Potency [8] | Potency [9] | Potency [10] | Potency [11] | Potency [12] | Potency [13]

O=[N+]([O-])c1ccc2ccc3cccc4ccc1c2c34
active: Potency [2] 61.1 µM
inactive: Potency [1] | Potency [3] | Potency [4] | Potency [14] | Potency [15] | Potency [7] | Potency [8] | Potency [16] | Potency [17] | Potency [18] | Potency [19] | Potency [9] | Potency [10] | Potency [12] | Potency [13]

CC[C@@H](CO)NC(=O)[C@@H]1C=C2c3cccc4[nH]cc(c34)C[C@H]2N(C)C1
inactive: Potency [1] | Potency [2] | Potency [3] | Potency [4] | Potency [14] | Potency [5] | Potency [6] | Potency [7] | Potency [8] | Potency [9] | Potency [10]

O=C(CCl)Nc1ccccc1
inactive: Potency [3] | Potency [4] | Potency [14] | Potency [5] | Potency [6] | Potency [7] | Potency [16] | Potency [17] | Potency [18] | Potency [19] | Potency [10] | Potency [11] | Potency [12] | Potency [13]
active: Potency [1] 21.7 µM | Potency [2] 15.4 µM

CC(C)(C#N)C(C)(C)C#N
inactive: Potency [1] | Potency [2] | Potency [3] | Potency [4] | Potency [5] | Potency [15] | Potency [6] | Potency [7] | Potency [16] | Potency [17] | Potency [18] | Potency [19] | Potency [9] | Potency [10] | Potency [11] | Potency [12] | Potency [13]

CC(C)OC(=O)C(O)(c1ccc(Cl)cc1)c1ccc(Cl)cc1
inactive: Potency [2] | Potency [3] | Potency [4] | Potency [14] | Potency [5] | Potency [16] | Potency [17] | Potency [19] | Potency [12]
active: Potency [1] 30.6 µM | Potency [15] 40.8 µM | Potency [18] 13.3 µM

CCOC(=O)c1cn2nc(OP(=S)(OCC)OCC)cc2nc1C
inactive: Potency [1] | Potency [2] | Potency [3] | Potency [4] | Potency [15] | Potency [6] | Potency [7] | Potency [8] | Potency [16] | Potency [17] | Potency [19] | Potency [11] | Potency [20] | Potency [12] | Potency [13]

Cc1ccc2nc3sc(=O)sc3nc2c1
inactive: activation [3] -1.66% [at 15.8 µM] | activation [4] -0.174% [at 11.8 µM] | activation [14] 12.4% [at 13.5 µM] | activation [5] 0.351% [at 13.6 µM] | activity change, negative = cytotoxicity [15] 4.93% [at 13.5 µM] | activity change, negative = cytotoxicity [7] -2.54% [at 13.5 µM] | activity, negative = inhibition [16] 8.83% [at 12.7 µM] | activation [17] -3.01% [at 15.9 µM] | activity, negative = inhibition [18] 5.56% [at 12.6 µM] | activation [19] -0.991% [at 15.8 µM] | activity change, negative = inhibition [10] 1.33% [at 18.9 µM] | activity change, negative = inhibition [11] -4.14% [at 19 µM]
active: Potency [1] 3.66 µM | Potency [2] 1.64 µM

CC(C)(C)NCC(O)c1cc(Cl)c(N)c(C(F)(F)F)c1 (configuration not stated)
inactive: Potency [1] | Potency [2] | Potency [3] | Potency [4] | Potency [14] | Potency [5] | Potency [15] | Potency [6] | Potency [8] | Potency [16] | Potency [17] | Potency [18] | Potency [19] | Potency [10] | Potency [12]
active: Potency [13] 0.0084 µM

CC(=O)C(Cl)(Cl)Cl
active: Potency [1] 16.6 µM | Potency [2] 20.9 µM | Potency [7] 24.8 µM
inactive: Potency [3] | Potency [4] | Potency [14] | Potency [5] | Potency [15] | Potency [8] | Potency [17] | Potency [19] | Potency [12] | Potency [13]

CC(=O)[C@H]1CC[C@H]2[C@@H]3CC[C@H]4C[C@H](O)CC[C@]4(C)[C@H]3C(=O)C[C@]12C
inactive: Potency [1] | Potency [2] | Potency [3] | Potency [4] | Potency [14] | Potency [5] | Potency [6] | Potency [7] | Potency [8] | Potency [16] | Potency [17] | Potency [18] | Potency [9] | Potency [11] | Potency [20] | Potency [12] | Potency [13]

ClCC(Cl)Cl
inactive: Potency [1] | Potency [2] | Potency [3] | Potency [4] | Potency [14] | Potency [5] | Potency [15] | Potency [6] | Potency [7] | Potency [9] | Potency [10] | Potency [11] | Potency [20] | Potency [12] | Potency [13]

CC(C)[C@@H](Nc1ccc(C(F)(F)F)cc1Cl)C(=O)OC(C#N)c1cccc(Oc2ccccc2)c1 (some centres not stated)
inactive: Potency [1] | Potency [2] | Potency [3] | Potency [4] | Potency [14] | Potency [5] | Potency [7] | Potency [8] | Potency [17] | Potency [18] | Potency [19] | Potency [10] | Potency [11] | Potency [20] | Potency [12] | Potency [13]

Cc1nnc(-c2ccccc2)c(=O)n1N
inactive: Potency [1] | Potency [2] | Potency [3] | Potency [4] | Potency [5] | Potency [15] | Potency [7] | Potency [8] | Potency [16] | Potency [17] | Potency [18] | Potency [19] | Potency [9] | Potency [10] | Potency [11] | Potency [12] | Potency [13]

Nc1ccc([N+](=O)[O-])cc1
active: Potency [1] 61.1 µM | Potency [2] 24.3 µM | Potency [7] 8.39 µM
inactive: Potency [3] | Potency [4] | Potency [14] | Potency [5] | Potency [18] | Potency [11] | Potency [13]

Oc1ccc(C(=C(Cl)Cl)c2ccc(O)cc2)cc1
inactive: Potency [2] | Potency [3] | Potency [4] | Potency [14] | Potency [5] | Potency [6] | Potency [8] | Potency [16] | Potency [19] | Potency [9] | Potency [12] | Potency [13]
active: Potency [1] 68.5 µM | Potency [15] 51.2 µM
